Unmarked numbers belong to inactive results. Inconclusive results are not listed. A call without a number means that no potency is given here. The source made the active and inactive calls. Unless noted, the call rests on the fitted dose curve; in most records, active means well fitted curve in the direction sought with a large enough effect; inconclusive means small, poorly fitted or top-dose-only effect, or another doubt; inactive means no such curve, though single readings can be large; an effect the other way counts as inactive or inconclusive.
Assays:
[1] = molecular target: Luciferin 4-monooxygenase (Photinus pyralis) (UniProt P08659); test: Biochemical firefly luciferase enzyme assay for NPC (AID 624030);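 further: purified P. pyralis luciferase at 10 nM with luciferin and ATP substrate; nearly all actives have a fitted effect of over 70% in size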; settings: purified P. pyralis luciferase, luminescence, 5 min; series mostly up to 58.6 µM
In short: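 Direct inhibition of firefly luciferase enzyme (10 nM final, 50 mM Tris Acetate) assessed by luminescence within 5 minutes. Percent activity scaled between DMSO and PTC124 positive control, with concentration-effect curves classified by fit quality and response.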

[2] = S16 Schwann cell PMP22 intronic element firefly luciferase assay (AID 624032); settings: S16 rat Schwann cells, PMP22 element FLuc, 24 h; series mostly up to 57.5 µM; further: nearly all actives have a fitted effect of over 30% in size
In short: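 Luciferase reporter of PMP22 intronic-element expression in stably transfected S16 rat Schwann cells, read by ONE-Glo luminescence after 24 h compound exposure at 37 C. Activity scaled between DMSO (0%) and positive-control PTC124; concentration-effect curves quality-classified.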

CP215 = test: qHTS profiling for inhibitors of Plasmodium falciparum proliferation (AID 504749); further: nearly all actives have a fitted effect of over 60% in size; further: potency means the concentration at half of the fitted maximal effect; settings: P. falciparum in erythrocytes, SYBR Green DNA, 72 h; series mostly up to 28.7 µM
In short: (§1)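 SYBR Green fluorescence of parasite DNA, read after lysis and overnight dark incubation, measured growth over 72 h in erythrocyte culture at 0.3% parasitemia and 2.5% hematocrit. Data normalised to DMSO and 0.29 uM artemisinin, with plate-drift correction.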

CP297 = test: as above; settings: P. falciparum in erythrocytes, SYBR Green DNA, 72 h; series mostly up to 28.7 µM
In short: as §1

CP315 = test: as above; settings: P. falciparum in erythrocytes, SYBR Green DNA, 72 h; series mostly up to 28.7 µM
In short: as §1

JCK = test: as above; settings: P. falciparum in erythrocytes, SYBR Green DNA, 72 h; series mostly up to 28.7 µM
In short: as §1

PC15 = test: as above; settings: P. falciparum in erythrocytes, SYBR Green DNA, 72 h; series mostly up to 28.7 µM
In short: as §1

[3] = molecular target: Androgen receptor (Homo sapiens) (UniProt P10275); test: qHTS assay for small molecule agonists of androgen receptor signaling (AID 588515; active means well fitted curve in the direction sought with a large enough effect in the signal ratio, with a control signal flat; the % refers to the signal ratio); settings: AR-UAS-bla HEK293, beta-lactamase ratio, agonist 16 h; active compounds read high
In short: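 Stimulation of an AR-responsive β-lactamase reporter in GripTite HEK293 cells was measured after 16 h compound exposure at 37 °C, via CCF4 fluorescence after 2 h RT. EC50 from Hill fits, normalized to R1881 at 30 nM.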

[4] = molecular target: Androgen receptor (Homo sapiens) (UniProt P10275); test: qHTS assay for small molecule antagonists of androgen receptor signaling (AID 588516; active means well fitted curve in the direction sought with a large enough effect in the signal ratio, with a control signal flat, not every such curve was filed as active; the % refers to the signal ratio); settings: AR-UAS-bla HEK293, beta-lactamase ratio, antagonist mode, 16 h; series mostly up to 76.8 µM
In short: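 Compounds tested in titration against 10 nM R1881 in AR-responsive bla reporter HEK 293 cells; CCF4 fluorescence (460/530 nm) after 16 h exposure gave IC50 and efficacy.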

W2 = test: qHTS profiling for inhibitors of Plasmodium falciparum proliferation (AID 504749); further: nearly all actives have a fitted effect of over 60% in size; further: potency means the concentration at half of the fitted maximal effect; settings: P. falciparum in erythrocytes, SYBR Green DNA, 72 h; series mostly up to 28.7 µM
In short: as §1

[5] = molecular target: DNA dC->dU-editing enzyme APOBEC-3G (Homo sapiens) (UniProt Q9HC16); test: qHTS for inhibitors of Vif-A3G interactions: Validation (AID 588379); settings: Vif-A3G protein interaction assay; series mostly up to 46.1 µM
In short: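 Yellow fluorescence (Ex 488, Em 500-530) of Vif-coexpressing HeLa A3G-eYFP cells, scanned by Acumen cytometer, reports blocked A3G degradation. Cells plated at 700/well overnight at 37 deg C before compound addition, then a further overnight compound incubation at 37 deg C.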

Sequence of Androgen receptor (Homo sapiens) (P10275 whole entry, looked up): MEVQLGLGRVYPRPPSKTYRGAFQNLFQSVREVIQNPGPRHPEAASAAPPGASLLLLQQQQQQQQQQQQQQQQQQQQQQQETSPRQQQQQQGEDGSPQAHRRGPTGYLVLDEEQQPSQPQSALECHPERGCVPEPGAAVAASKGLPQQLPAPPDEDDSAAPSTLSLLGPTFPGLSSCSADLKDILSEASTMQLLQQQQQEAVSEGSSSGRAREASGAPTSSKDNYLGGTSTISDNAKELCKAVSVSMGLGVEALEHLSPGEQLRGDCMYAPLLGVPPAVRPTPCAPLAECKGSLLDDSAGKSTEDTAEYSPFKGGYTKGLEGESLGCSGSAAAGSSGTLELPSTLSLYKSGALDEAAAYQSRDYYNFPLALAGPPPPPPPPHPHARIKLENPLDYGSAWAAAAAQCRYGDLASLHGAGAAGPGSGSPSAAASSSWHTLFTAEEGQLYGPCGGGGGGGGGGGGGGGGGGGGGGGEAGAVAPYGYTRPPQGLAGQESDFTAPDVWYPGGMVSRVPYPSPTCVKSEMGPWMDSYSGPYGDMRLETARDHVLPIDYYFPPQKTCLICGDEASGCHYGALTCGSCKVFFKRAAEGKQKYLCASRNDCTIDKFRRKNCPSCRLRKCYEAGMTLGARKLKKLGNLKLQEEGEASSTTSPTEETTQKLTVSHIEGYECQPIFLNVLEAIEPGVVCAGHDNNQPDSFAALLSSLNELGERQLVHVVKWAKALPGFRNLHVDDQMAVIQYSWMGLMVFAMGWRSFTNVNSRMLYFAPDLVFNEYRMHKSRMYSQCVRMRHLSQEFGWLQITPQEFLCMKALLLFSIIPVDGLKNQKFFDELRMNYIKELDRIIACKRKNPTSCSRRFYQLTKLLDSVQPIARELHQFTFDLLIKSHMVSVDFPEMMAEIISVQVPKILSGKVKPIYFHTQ
Sequence of DNA dC->dU-editing enzyme APOBEC-3G (Homo sapiens) (Q9HC16 whole entry, looked up): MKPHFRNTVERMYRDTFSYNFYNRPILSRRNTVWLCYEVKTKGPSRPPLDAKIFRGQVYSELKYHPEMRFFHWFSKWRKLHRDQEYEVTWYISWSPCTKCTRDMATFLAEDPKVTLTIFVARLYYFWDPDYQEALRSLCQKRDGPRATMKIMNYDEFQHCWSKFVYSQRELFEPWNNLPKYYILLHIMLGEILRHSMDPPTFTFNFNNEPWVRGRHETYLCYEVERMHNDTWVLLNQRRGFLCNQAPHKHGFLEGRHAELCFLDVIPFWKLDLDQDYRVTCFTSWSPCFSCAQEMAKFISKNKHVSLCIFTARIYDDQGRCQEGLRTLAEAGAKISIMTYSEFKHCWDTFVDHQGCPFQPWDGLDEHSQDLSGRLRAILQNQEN
Sequence of Luciferin 4-monooxygenase (Photinus pyralis) (P08659 whole entry, looked up): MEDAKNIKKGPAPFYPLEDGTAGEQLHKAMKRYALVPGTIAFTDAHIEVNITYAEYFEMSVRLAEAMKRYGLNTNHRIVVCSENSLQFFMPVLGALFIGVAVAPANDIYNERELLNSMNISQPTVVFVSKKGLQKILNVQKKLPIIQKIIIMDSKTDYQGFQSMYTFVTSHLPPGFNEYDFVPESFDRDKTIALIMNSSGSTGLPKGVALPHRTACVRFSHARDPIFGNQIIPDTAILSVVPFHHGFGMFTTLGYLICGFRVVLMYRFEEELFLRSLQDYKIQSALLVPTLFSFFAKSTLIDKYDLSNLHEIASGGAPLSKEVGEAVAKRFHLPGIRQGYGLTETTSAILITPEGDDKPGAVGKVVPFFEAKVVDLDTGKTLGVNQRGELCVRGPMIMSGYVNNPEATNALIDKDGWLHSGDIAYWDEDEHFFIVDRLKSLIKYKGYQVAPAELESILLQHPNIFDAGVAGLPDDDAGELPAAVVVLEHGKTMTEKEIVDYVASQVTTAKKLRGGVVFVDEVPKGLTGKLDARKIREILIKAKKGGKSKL

CN1[C@H]2CC(OC(=O)[C@H](CO)c3ccccc3)C[C@H]1[C@H]1O[C@H]12 (stereo partly specified)
Potency [1]: inactive | Potency [2]: inactive | Potency (CP215): inactive | Potency (CP297): inactive | Potency (CP315): inactive | Potency (JCK): inactive | Potency (PC15): inactive

CN(C)c1ccc(C2(c3ccc(N(C)C)cc3)OC(=O)c3cc(N(C)C)ccc32)cc1
activation [3]: 19.5% | outcome [4]: inactive

CO[C@H]1/C=C/O[C@@]2(C)Oc3c(C)c(O)c4c(O)c(c5c(c4c3C2=O)NC2(CCN(CC(C)C)CC2)N=5)=NC(=O)/C(C)=C\C=C\[C@H](C)[C@H](O)[C@@H](C)[C@@H](O)[C@@H](C)[C@H](OC(C)=O)[C@@H]1C
Potency (W2): 4.78 µM (active)

COc1cc2c(c(OC)c1OC)-c1ccc(OC)c(=O)cc1[C@H](NC(C)=O)CC2
outcome [5]: inactive

From PubChem BioAssay (NCATS)
